About 79,000 compounds went through this panel and 15% of them were active in at least one assay; those are over-represented in the sample as a whole. Unmarked numbers belong to inactive results. Active and inactive are the calls of the source. No stated cut-off is given here; in the data, active means growth inhibition above about 70%; inactive means the rest.
Experiments:
[1] = NCI Yeast Anticancer Drug Screen. Data for the rad50 strain (AID 155);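 further: 0% = growth of vehicle-only cultures of the same strain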; settings: S. cerevisiae rad50 strain growth inhibition, active compounds read high
Method in brief: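 Relative growth inhibition (compound vs vehicle) was measured in yeast with a defined repair-gene alteration.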

[2] = NCI Yeast Anticancer Drug Screen. Data for the mec2-1 strain (AID 157); settings: S. cerevisiae mec2-1 strain, active compounds read high
Method in brief: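 Each compound was tested on mec2-1 yeast, a strain altered in DNA damage repair or cell cycle control. Growth inhibition is reported relative to vehicle.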

[3] = NCI Yeast Anticancer Drug Screen. Data for the sgs1 mgt1 strain (AID 161);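 further: 0% = growth of cultures given vehicle only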; settings: S. cerevisiae sgs1 mgt1 strain, active compounds read high
Method in brief: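 Test agents were incubated with a DNA-repair-mutant yeast strain. Growth was then read and compared against vehicle-treated controls.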

[4] = NCI Yeast Anticancer Drug Screen. Data for the cln2 rad14 strain (AID 165);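 further: 0% = growth equal to vehicle treated cultures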; settings: S. cerevisiae cln2 rad14 strain, active compounds read high
Method in brief: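 Test compounds were added to cln2 rad14 yeast cultures; inhibition of growth was then determined by comparison with vehicle treatment.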

[5] = NCI Yeast Anticancer Drug Screen. Data for the bub3 strain (AID 167); settings: S. cerevisiae bub3 mutant strain, active compounds read high
Method in brief: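 Screening used yeast with an engineered genetic alteration affecting cell cycle control. Compound-exposed cultures were compared with vehicle cultures, and reduced growth was taken as inhibition.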

[6] = NCI Yeast Anticancer Drug Screen. Data for the mlh1 rad18 strain (AID 175); settings: S. cerevisiae mlh1 rad18 strain growth inhibition, active compounds read high
Method in brief: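 Inhibition values reflect reduced growth of mutant yeast versus vehicle-treated controls following compound exposure; the mutations affect DNA damage repair.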

[7] = at 5.0 µM (retest, dose inferred, filed as 0.5)
[8] = at 50.0 µM (retest, dose inferred, filed as 5.0)

Structure (SMILES)	growth inhibition [1, 7]	growth inhibition [1, 8]	growth inhibition ([1]; at 50.0 µM)	growth inhibition [2, 7]	growth inhibition [2, 8]	growth inhibition ([2]; at 50.0 µM)	growth inhibition [3, 7]	growth inhibition [3, 8]	growth inhibition ([3]; at 50.0 µM)	growth inhibition [4, 7]	growth inhibition [4, 8]	growth inhibition ([4]; at 50.0 µM)	growth inhibition [5, 7]	growth inhibition [5, 8]	growth inhibition ([5]; at 50.0 µM)	growth inhibition [6, 7]	growth inhibition [6, 8]	growth inhibition ([6]; at 50.0 µM)
Cc1cc2nc(CS)[nH]c2cc1C	-13%	41%	66.3%	4%	44%	51.9%	15%	70% (active)	70.8% (active)	31%	51%	43.2%	26%	85% (active)	55.9%	-13%	61%	44.2%
Nc1nc2nc(I)[nH]c2c(=O)[nH]1	-4%	-4%	4.8%	-13%	-16%	-2.5%	10%	9%	-5.25%	-8%	-4%	30.3%	-7%	3%	31.6%	-9%	-2%	10.9%
CCOC(=O)c1c(C)[nH]c(CO)c1C	-1%	14%	28.1%	6%	20%	38%	2%	24%	43.1%	4%	0%	31.8%	4%	8%	34%	-1%	13%	65.5%
O=C1C=CC(=O)N1c1cccc(F)c1	96% (active)	99% (active)	99.7% (active)	97% (active)	100% (active)	99.8% (active)	93% (active)	99% (active)	99.7% (active)	82% (active)	99% (active)	98.8% (active)	98% (active)	100% (active)	99.6% (active)	88% (active)	100% (active)	99.4% (active)
Nc1ccc(-c2nc3ccccc3s2)cc1Br	33%	74% (active)	8%	24%	77% (active)	18.8%	31%	97% (active)	21.1%	27%	63%	10.8%	28%	96% (active)	52%	34%	88% (active)	55.9%
CCCCCCCN=C(N)c1ccc(C(=O)OCc2ccccc2)cc1	1%	86% (active)	99.5% (active)	-12%	76% (active)	99.8% (active)	5%	95% (active)	99.8% (active)	-2%	80% (active)	99.4% (active)	0%	77% (active)	99.4% (active)	6%	94% (active)	99.7% (active)
CC(=O)[O-].CC(=O)[O-].CC(=O)[O-].CC(=O)[O-].Cn1c(=O)c2[nH]cnc2n(C)c1=O.Cn1c(=O)c2[nH]cnc2n(C)c1=O.[Rh+2].[Rh+2]	3%	20%	43.3%	12%	23%	27.6%	12%	13%	-39.7%	9%	9%	-5.35%	11%	19%	-29.4%	48%	62%	23.1%
CN(C=O)c1ccc2c(c1)Cc1ccccc1-2	14%	80% (active)	47.7%	4%	22%	24.8%	27%	82% (active)	44.9%	2%	40%	58.8%	15%	55%	22.2%	13%	74% (active)	82% (active)
CSC(=S)NN=C1CCCCC1	59%	97% (active)	90.9% (active)	47%	98% (active)	88.5% (active)	49%	97% (active)	93.8% (active)	9%	78% (active)	58.6%	81% (active)	97% (active)	93.7% (active)	55%	96% (active)	90.8% (active)
CCCCCCCCCCCC(=O)OCC1OC(n2cc(F)c(=O)[nH]c2=O)C(N)C(O)C1O (configuration not stated)	34%	34%	90.2% (active)	31%	31%	91% (active)	10%	10%	89.1% (active)	22%	22%	91.2% (active)	-11%	-11%	90.3% (active)	24%	24%	88.5% (active)
CCN(CC)Cc1c(-c2ccccc2)oc(-c2ccccc2)c1CN(CC)CC	-15%	33%	64.7%	1%	2%	-0.45%	-15%	33%	-5.75%	-2%	-1%	-9.8%	1%	8%	36.4%	2%	32%	67.4%
CN=C(N)N/N=C(\C)c1ccc2c(c1)Cc1cc(/C(C)=N/NC(N)=NC)ccc1-2	63%	94% (active)	87% (active)	53%	96% (active)	75.9% (active)	45%	98% (active)	83.2% (active)	50%	95% (active)	85.3% (active)	54%	96% (active)	86.1% (active)	59%	96% (active)	86.4% (active)
Cn1c2ccccc2c2nnc(N/N=C/c3ccccn3)nc21	26%	98% (active)	94.4% (active)	21%	97% (active)	96.5% (active)	23%	98% (active)	96.9% (active)	8%	97% (active)	96.2% (active)	13%	99% (active)	96.2% (active)	22%	98% (active)	96.4% (active)
Cc1cc(N(CCC#N)CCC#N)ccc1/C(N=Nc1cccc([N+](=O)[O-])c1)=N/NC(=O)c1cc(Cl)ccc1O	8%	47%	63.4%	8%	25%	47%	9%	49%	66%	-1%	28%	23.9%	8%	58%	79.3% (active)	12%	29%	31.9%
CNC(=O)c1ccc(OC)cc1C1(O)c2ccccc2CCc2ccccc21	40%	64%	58.6%	34%	49%	45%	36%	78% (active)	80.5% (active)	27%	49%	46.4%	37%	87% (active)	58.8%	46%	76% (active)	58.8%
COc1cc(/C=C(/C)C[N+](=O)[O-])ccc1O	54%	99% (active)	99.5% (active)	23%	99% (active)	99.8% (active)	15%	93% (active)	99.8% (active)	13%	99% (active)	98.8% (active)	36%	99% (active)	98.8% (active)	25%	99% (active)	99.5% (active)
O=S1(=O)CC(Cl)(Cl)C1	3%	49%	19.6%	3%	52%	2.85%	7%	20%	15.1%	-1%	25%	75.3% (active)	4%	58%	-17.8%	5%	58%	11.6%
CN(Cc1ccccc1)c1nc(=[N+](C)C)ss1	5%	-1%	4.35%	-5%	-1%	8.8%	11%	8%	26.3%	17%	15%	-30.9%	14%	11%	12.2%	10%	16%	33.4%
Cc1ccc(C2SCc3nc4ccccc4n32)cc1 (configuration not stated)	-4%	51%	31.2%	-38%	39%	20.8%	-26%	57%	49.1%	2%	46%	34%	-2%	93% (active)	70.4% (active)	13%	86% (active)	48.9%

Reference: PubChem BioAssay (NCI)
